Results filed as inconclusive are left out. A call without a number means that no potency is given here. Values without a mark were called inactive. Calls of active or inactive are those of the source. Calls come from the whole dose curve; as a rule, active = well fitted inhibition curve with a large enough effect; inconclusive = small, poorly fitted or top-dose-only effect; inactive = flat fitted curve, though single readings scatter.
Columns and labels:
[1] = biological target: Glutathione peroxidase 1 (Homo sapiens) (UniProt P07203); experiment: Primary qHTS Assay for Inhibitors of Recombinant Selenoprotein Glutathione Peroxidase 1 (GPX1) (AID 1845191)
Chain of Glutathione peroxidase 1 (Homo sapiens) (P07203 whole entry, looked up): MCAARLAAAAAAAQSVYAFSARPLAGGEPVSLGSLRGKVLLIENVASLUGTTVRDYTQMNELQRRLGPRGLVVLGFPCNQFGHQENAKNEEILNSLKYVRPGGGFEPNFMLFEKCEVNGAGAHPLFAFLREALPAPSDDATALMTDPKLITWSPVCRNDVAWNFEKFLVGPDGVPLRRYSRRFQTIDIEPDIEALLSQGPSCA
In short: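 10 nM GPX1 + cpd, 30 min RT; start w/ 1 mM GSH, 0.5 mM cumene hydroperoxide, 0.5 mM NADPH, 100 nM GR, 0.01% BSA; buffer 50 mM Tris-HCl pH 7.5, 2 mM EDTA, 150 mM NaCl; Fl 340/450, 0 & 15 min.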

[2] = biological target: Phospholipid hydroperoxide glutathione peroxidase GPX4 (Homo sapiens) (UniProt P36969); experiment: Primary qHTS Assay for Inhibitors of Recombinant Selenoprotein Glutathione Peroxidase 4 (GPX4) (AID 1845192); for activity change, negative = inhibition: series mostly up to about 50 µM
Chain of Phospholipid hydroperoxide glutathione peroxidase GPX4 (Homo sapiens) (P36969 whole entry, looked up): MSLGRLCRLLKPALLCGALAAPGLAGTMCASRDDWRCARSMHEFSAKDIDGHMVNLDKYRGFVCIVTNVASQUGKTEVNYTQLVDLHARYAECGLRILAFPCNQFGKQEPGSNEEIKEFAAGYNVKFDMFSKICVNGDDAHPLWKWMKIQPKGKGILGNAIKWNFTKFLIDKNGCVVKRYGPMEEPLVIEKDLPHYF
In short: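 NADPH consumption, followed by fluorescence at 340/450 nm between 0 and 15 min, reports GPX4 activity via coupled glutathione reductase (100 nM). Enzyme 200 nM was pre-exposed to compound 30 min; 0.5 mM cumene hydroperoxide and 1 mM GSH served as substrates.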
Note: nearly all actives have a fitted effect of over 65% in size.
Potency is the fitted concentration of half-maximal effect.

SMILES: CCCCCCCCCCCCCCCCCC(=O)NCCCC[C@H](NC(=O)CC[C@@H](NC(=O)[C@H](C)NC(=O)[C@@H](C)O[C@H]1[C@H](O)[C@@H](CO)OC(O)[C@@H]1NC(C)=O)C(N)=O)C(=O)O (some centres undefined)
- Potency [1]: inactive
- Potency [2]: inactive

SMILES: CCCCCCCCN=C(N)NC(N)=NCc1ccc(Cl)c(Cl)c1
- Potency [1]: inactive
- Potency [2]: inactive

SMILES: NC(N)=NCCC[C@@H](N)C(=O)N[C@@H](CCCN=C(N)N)C(=O)N1CCC[C@H]1C(=O)N1C[C@H](O)C[C@H]1C(=O)NCC(=O)N[C@@H](Cc1cccs1)C(=O)N[C@@H](CO)C(=O)N1Cc2ccccc2C[C@@H]1C(=O)N1[C@H](C(=O)N[C@@H](CCCN=C(N)N)C(=O)O)C[C@@H]2CCCC[C@@H]21
- Potency [1]: inactive
- Potency [2]: inactive

SMILES: CCCCCCCCCCCC(=O)OCN1C(=O)CCc2ccc(OCCCCN3CCN(c4cccc(Cl)c4Cl)CC3)cc21
- Potency [1]: inactive
- Potency [2]: inactive

SMILES: CC[C@H]1OC(=O)C[C@@H](O)[C@H](C)[C@@H](OC2OC(C)C(O)C(N(C)C)C2O)[C@@H](CCN2CCCCC2)C[C@@H](C)C(=O)/C=C/C(C)=C/[C@@H]1CN1CCCCC1 (some centres undefined)
- Potency [1]: inactive
- Potency [2]: inactive

SMILES: C=C[C@]1(C)C[C@@H](OC(=O)CSC2C[C@H]3CC[C@@H](C2)N3C)C2(C)[C@H](C)CCC3(CCC(=O)[C@H]32)[C@@H](C)[C@@H]1O (some centres undefined)
- Potency [1]: inactive
- Potency [2]: inactive

SMILES: CC1(C)C[C@H]1C(=O)N/C(=C\CCCCSC[C@@H](N)C(=O)O)C(=O)O
- Potency [1]: inactive
- Potency [2]: inactive

SMILES: OC(CCN1CCCCC1)(c1ccccc1)C1CCCC1 (centres undefined)
- Potency [1]: inactive
- Potency [2]: inactive

SMILES: CC[C@H]1[C@@H](O)[C@@H]2[C@H](CC[C@]3(C)[C@@H]([C@H](C)CCC(=O)O)CC[C@@H]23)[C@@]2(C)CC[C@@H](O)C[C@@H]12
- Potency [1]: inactive
- Potency [2]: 11.2 µM (active)

SMILES: Cc1oc(-c2ccccc2)nc1CCOc1ccc(CC2C(=O)NOC2=O)cc1 (centres undefined)
- Potency [1]: inactive
- Potency [2]: 14.1 µM (active)

SMILES: CCC(C)C(NC(=O)C(Cc1ccc(O)cc1)NC(=O)C(NC(=O)C(CCCN=C(N)N)NC(=O)C(N)CC(=O)O)C(C)C)C(=O)NC(Cc1cnc[nH]1)C(=O)N1CCCC1C(=O)NC(Cc1ccccc1)C(=O)O (centres undefined)
- Potency [1]: inactive
- Potency [2]: inactive

SMILES: C[N+]1(C)C2CC[C@H]1CC(OC(=O)C(O)c1ccccc1)C2 (some centres undefined)
- Potency [1]: inactive
- Potency [2]: inactive

SMILES: CC(OC(=O)NCC1(CC(=O)O)CCCCC1)OC(=O)C(C)C (centres undefined)
- Potency [1]: inactive
- Potency [2]: inactive

SMILES: CCCCC(CC)COc1ccc(-c2nc(-c3ccc(OC)cc3)nc(-c3ccc(OCC(CC)CCCC)cc3O)n2)c(O)c1 (centres undefined)
- activity, negative = inhibition [1]: -11% [at 4.49 µM]
- activity change, negative = inhibition [2]: -23.8% [at 4.52 µM]

SMILES: C=C1/C(=C/C=C2\CCC[C@]3(C)[C@@H]([C@H](C)CC[C@@H](O)C(C)C)CC[C@@H]23)C[C@@H](O)C[C@@H]1O
- Potency [1]: inactive
- Potency [2]: 15.8 µM (active)

SMILES: CN1C2CC[C@@H]1CC(OC(=O)[C@H](CO)c1ccccc1)C2 (some centres undefined)
- Potency [1]: inactive
- Potency [2]: inactive

SMILES: [2H]C([2H])([2H])C(O)(CCO[C@@H](C)[C@H]1CC[C@H]2/C(=C/C=C3\C[C@@H](O)C[C@H](O)C3=C)CCC[C@]12C)C([2H])([2H])[2H]
- Potency [1]: inactive
- Potency [2]: inactive

SMILES: CCCCCC(O)/C=C/[C@@H]1C(CCCCCCC(=O)O)C(=O)C[C@@H]1O (some centres undefined)
- Potency [1]: inactive
- Potency [2]: inactive

SMILES: CC[C@H]1OC(=O)C[C@@H](OC(C)=O)[C@H](C)[C@@H](O[C@@H]2O[C@H](C)[C@@H](O[C@H]3C[C@@](C)(O)[C@@H](OC(=O)CC(C)C)[C@H](C)O3)[C@H](N(C)C)[C@H]2O)[C@@H](CC=O)C[C@@H](C)C(=O)/C=C/C(C)=C/[C@@H]1CO[C@@H]1O[C@H](C)[C@@H](O)[C@@H](OC)[C@H]1OC
- Potency [1]: inactive
- Potency [2]: inactive

SMILES: C[C@H](Cc1cc2c(c(C(N)=O)c1)N(CCCO)CC2)NCCOc1ccccc1OCC(F)(F)F
- Potency [1]: inactive
- Potency [2]: inactive

SMILES: CNCC(=O)OCc1cccnc1N(C)C(=O)OC(C)[n+]1cnn(C[C@](O)(c2cc(F)ccc2F)[C@@H](C)c2nc(-c3ccc(C#N)cc3)cs2)c1 (some centres undefined)
- Potency [1]: inactive
- Potency [2]: inactive

SMILES: O=C1[C@@H]2[C@H]3CC[C@H](C3)[C@@H]2C(=O)N1C[C@@H]1CCCC[C@H]1CN1CCN(c2nsc3ccccc23)CC1
- Potency [1]: inactive
- Potency [2]: inactive

SMILES: Cc1cc2nc3c(=O)[nH]c(=O)nc-3n(C[C@H](O)[C@H](O)[C@H](O)COP(=O)(O)OP(=O)(O)OC[C@H]3O[C@@H](n4cnc5c(N)ncnc54)[C@H](O)[C@H]3O)c2cc1C
- Potency [1]: inactive
- Potency [2]: inactive

SMILES: N#Cc1c(N2C[C@@H]3NCCO[C@H]3C2)c(F)cc2c(=O)c(C(=O)O)cn(C3CC3)c12
- Potency [1]: inactive
- Potency [2]: inactive

SMILES: Cc1ncc([N+](=O)[O-])n1CCOC(=O)c1ccccc1
- Potency [1]: inactive
- Potency [2]: inactive

SMILES: CCC(CN)CC(C)CNCC(O)CNCC(CC)CC(CC)CN (centres undefined)
- Potency [1]: inactive
- Potency [2]: inactive

SMILES: C=C1/C(=C/C=C2\CCC[C@]3(C)[C@@H]([C@H](C)CCCC(O)(C(F)(F)F)C(F)(F)F)CC[C@@H]23)C[C@@H](O)C[C@@H]1O
- Potency [1]: inactive
- Potency [2]: 14.1 µM (active)

SMILES: CC(OC(=O)OC1CCCCC1)OC(=O)C1=C(CSc2nnnn2CCN(C)C)CS[C@@H]2[C@H](NC(=O)Cc3csc(N)n3)C(=O)N12 (some centres undefined)
- Potency [1]: 7.18 µM (active)
- Potency [2]: 8.91 µM (active)

SMILES: CCCN1C[C@@H](NS(=O)(=O)N(CC)CC)C[C@@H]2Cc3c(O)cccc3C[C@H]21
- Potency [1]: inactive
- Potency [2]: inactive

SMILES: O=c1c2c(c1=O)N(CCP(=O)(O)O)CCCN2
- Potency [1]: inactive
- Potency [2]: inactive

SMILES: O=C(OC[C@H]1O[C@@H](OC(=O)c2cc(O)c(O)c(O)c2)[C@H](O)[C@@H](OC(=O)c2cc(O)c(O)c(O)c2)[C@@H]1O)c1cc(O)c(O)c(O)c1
- Potency [1]: inactive
- Potency [2]: inactive

SMILES: O=C(O)C[C@@H]1CC[C@H](NC(=O)Cc2cccs2)B(O)O1
- Potency [1]: inactive
- Potency [2]: inactive

SMILES: CC1CC2C3CCC4=CC(=O)C=CC4(C)C3(F)C(O)CC2(C)C1(O)C(=O)COC(=O)c1cccc(S(=O)(=O)O)c1 (centres undefined)
- Potency [1]: inactive
- Potency [2]: 20 µM (active)

SMILES: CCC(c1ccccc1)c1c(O)c2ccccc2oc1=O (centres undefined)
- Potency [1]: inactive
- Potency [2]: inactive

SMILES: CC(C)C[C@H](NC(=O)[C@@H](Cc1c[nH]c2ccccc12)NC(=O)[C@H](Cc1ccc(O)cc1)NC(=O)[C@H](CO)NC(=O)[C@H](Cc1c[nH]c2ccccc12)NC(=O)[C@H](Cc1cnc[nH]1)NC(=O)[C@@H]1CCC(=O)N1)C(=O)N[C@@H](CCCN=C(N)N)C(=O)N1CCC[C@H]1C(=O)NCC(N)=O
- Potency [1]: inactive
- Potency [2]: inactive

SMILES: C[C@H](CCC(=O)O)[C@H]1CC[C@H]2[C@@H]3CC[C@@H]4C[C@H](O)CC[C@]4(C)[C@@H]3C[C@H](O)[C@]12C
- Potency [1]: inactive
- Potency [2]: inactive

SMILES: C#C[C@]1(O)CC[C@H]2[C@@H]3CCC4=CC(=O)CCC4[C@H]3CC[C@@]21CC (some centres undefined)
- Potency [1]: inactive
- Potency [2]: inactive

Reference: PubChem BioAssay (NCATS)
